LmPK inhibitor = inhibitors of Leishmania mexicana pyruvate kinase; AID 1721; purified LmPK, Kinase-Glo ATP luminescence, 1 h; 0.37% of 290,000 active; Potency, µM (doses to about 57.5 µM), for inactives: top-dose activity change, negative = inhibition, hits mostly inhibitors; Q27686
Target sequence (Q27686 whole entry, looked up): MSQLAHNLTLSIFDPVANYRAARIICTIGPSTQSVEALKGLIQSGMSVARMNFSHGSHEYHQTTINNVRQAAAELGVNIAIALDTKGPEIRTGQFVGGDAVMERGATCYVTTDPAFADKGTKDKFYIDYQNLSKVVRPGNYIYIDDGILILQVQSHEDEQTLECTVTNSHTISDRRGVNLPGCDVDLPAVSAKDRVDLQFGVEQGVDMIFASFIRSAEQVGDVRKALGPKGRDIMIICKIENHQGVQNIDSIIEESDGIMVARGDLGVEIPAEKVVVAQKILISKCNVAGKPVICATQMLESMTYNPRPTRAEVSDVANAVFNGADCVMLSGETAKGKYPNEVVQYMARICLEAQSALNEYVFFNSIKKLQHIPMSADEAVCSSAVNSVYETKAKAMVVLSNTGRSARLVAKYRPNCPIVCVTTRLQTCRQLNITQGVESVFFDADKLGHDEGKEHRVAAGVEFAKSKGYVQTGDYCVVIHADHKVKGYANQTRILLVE
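Screened at intermediate enzyme activity to detect both inhibitors and activators: LmPK at 0.1 nM, with a 0.5 nM enzyme column as activation reference. PEP 0.5 mM, ADP 0.1 mM; ATP detected by luminescence after 1 h.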
TbPYK inhibitor = T. brucei pyruvate kinase inhibition; Q57TT1; TbPYK enzyme, Kinase-Glo Plus ATP luminescence, 45 min; Potency, µM (doses to about 76.8 µM), inactives show at the top dose activity, negative = inhibition, actives largely listed as inhibitors; 0.12% of 410,000 active; AID 624173; also: nearly all actives have a fitted effect of over 50% in size
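Enzyme and substrate buffer are dispensed first and compound is pin-transferred. ADP at 130 uM final then starts the reaction, which runs 45 min at room temperature. Detection reagent is added for 10 min before luminescence is imaged.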
Sm TGR inh = S. mansoni TGR enzyme inhibition. 3% of 360,000 active. purified TGR, DTNB reduction, TNB absorbance 405 nm. Q962Y6. Potency, µM (top dose mostly 114 µM), for the others: at the highest dose activity change, negative = inhibition, most hits filed as inhibitors; also: nearly all actives have a fitted effect of over 60% in size
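TGR 20 nM + NADPH 100 uM (dispensed conc.), cpd preinc 15 min RT; start with NADPH (500 uM addition) then DTNB (15 mM addition). Kinetic TNB absorbance, 405 nm filter. Four-parameter Hill fit across titration.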
RE007 growth inh = less growth of the S. pombe RE007 Vpr strain; S. pombe RE007 Vpr strain, BacTiter-Glo ATP luminescence, 24 h; Potency, µM (highest dose often 92.2 µM), without a hit: at the highest dose activity change, negative = less growth, hits mostly inhibitors; 0.21% of 360,000 active; AID 651644; active = well fitted falling curve with a large enough effect; inconclusive = small, poorly fitted or top-dose-only effect; inactive = no such curve, though single readings can be large or run the other way; also: nearly all actives have a fitted effect of over 50% in size
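Fission yeast strain RE007, carrying one chromosomally integrated HIV-1 vpr copy, was seeded at OD 0.01 in PMG+AL medium with 23 nL pinned compound. After 24 h at 30 °C and 99% humidity, viability was read by BacTiter-Glo luminescence.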
* marks the source's active call; other numbers are inactive results; ? = inconclusive; nt = no result given; [ ] = another dose, or the depositor's remark. This is a sample that favours compounds with a hit; in the whole collection about 3% have one here. Unless noted, calls follow the shape of the dose curve; as a rule, active = well fitted curve in the direction sought with a large enough effect; inconclusive = small, poorly fitted or top-dose-only effect, or another doubt; inactive = no such curve, though single readings can be large; an effect the other way counts as inactive or inconclusive. % is scaled to controls: 0 for no effect and ±100 for the full control effect; potency is read from the fitted curve at half-maximal effect.

SMILES	LmPK inhibitor	TbPYK inhibitor	Sm TGR inh	RE007 growth inh
COc1ccccc1N1CCN(C(=O)c2ccc3nc[nH]c3c2)CC1	-1%	1%	-1%	0%
CN(C)S(=O)(=O)c1cccc(NC(=S)NCc2ccco2)c1	0%	-2%	35µM*	18%
COc1ccc(C=C2Cc3ccccc3C2=O)cc1	nt	-10%	nt	3%[18.4 µM]
N/C(=N\OC(=O)c1ccc2c(c1)OCO2)c1cccnc1	25µM*	-23%	13%	?
[O-][n+]1cccc2c(Br)cc(Br)c(O)c21	-1%[11.5 µM]	-11%	7.9µM*	?
Cc1cc(C)c(N2C(=O)CC(Sc3ccccc3N)C2=O)c(C)c1 (stereo not drawn)	nt	-10%	nt	-23%
COc1ccc(NC(=O)Cn2c(=O)n(CCc3ccccc3)c(=O)c3c4c(sc32)CCCC4)cc1	nt	2%	-2%	nt
Cc1nn(-c2ccccc2)nc1C(=O)Oc1cc(C(F)(F)F)nn1-c1ccccc1	6%	-3%	4%	8%
Cc1cc(-c2csc(NC(=O)c3ccc(=O)n(C)n3)n2)c(C)n1CC1CCCO1 (stereo not drawn)	-7%	?	35µM*	-4%
Cc1csc(NC(=O)CCS(=O)(=O)c2ccc(Br)cc2)n1	1%	-24%	3.5µM*	-13%
COC(=O)C1=C(C(=O)OC)C2C(C)=CC(C)=CN2C(C(=O)OC)=C1C(=O)OC (stereo not drawn)	0%	0%	40µM*	-7%
CCN(CC(=O)Nc1ccc(Br)cc1)CC(=O)Nc1cc(C)on1	nt	-7%	50µM*	-13%
CCOC(=O)c1c(C)oc2c1c(C(c1cccnc1)N1CCCCC1)c(O)c1ccccc12 (stereo not drawn)	5%	-8%	0.71µM*	-5%
CCOC(=O)C1CCN(C(=O)CS(=O)Cc2nc(-c3ccc(C)cc3)oc2C)CC1 (stereo not drawn)	0%	2%	4µM*	0%
COc1cc2[nH]c(C)c(-c3ccccc3)c(=O)c2cc1Cl	nt	3%	nt	18%
Cc1ccn2c(=O)nc(SCC(=O)NCc3ccccc3)nc2c1	nt	-4%	-1%	-12%
COc1cccc(C=Nc2cc(C)cc(C)c2)c1O	-15%	1%	-4%	-7%
O=C(/C=C/c1ccccc1)NC(=S)Nc1ccccc1	-3%	-2%	?	-1%
COc1cc(Nc2ncc3c(n2)CCN(Cc2ccc(OC(C)C)c(OC)c2)C3)cc(OC)c1	nt	2%	-9%	nt
C[C@@H]1CN([C@H](C)CO)C(=O)CCCn2nncc2CO[C@H]1CN(C)C(=O)Cc1ccccc1	nt	5%	nt	?
Cc1oc(-c2ccccc2Cl)nc1CS(=O)(=O)CC(=O)NC(C)CCc1ccccc1 (stereo not drawn)	nt	2%	-25%	nt
Cc1ccc(-c2nn(-c3ccccc3)cc2/C=C(\C#N)c2cccc(C#N)c2)o1	-18%	0%	50µM*	-7%
Cc1cccc(C)c1NC(=O)c1ccc([N+](=O)[O-])s1	-2%	-24%	-9%	-7%
C[C@]12CC[C@@H]3c4ccc(OC(=O)N(CCCl)CCCl)cc4CC[C@@H]3[C@H]1CC[C@@H]2OP(=O)(O)O	nt	3%	nt	nt
COc1cccc(N=CC2=C(O)CCCC2=O)c1	0%	3%	-2%	40µM*
SMILES	LmPK inhibitor	TbPYK inhibitor	Sm TGR inh	RE007 growth inh
COc1ccc(CC(=O)OCC(=O)NCc2ccco2)cc1OC	nt	-9%	40µM*	8%
CCOC(=O)c1c(S(=O)(=O)N2CCC(C(=O)NCc3cccc(OC)c3)CC2)c(C)n(C)c1C	nt	0%	3%	nt
Cc1cc(C)nc(SCC(=O)NCc2ccco2)n1	17%	3%	56µM*	-3%
Cc1ccc2scc(N3CCCCC3C)c(=O)c2c1 (stereo not drawn)	nt	-2%	-2%	nt
CSC1=NC=C(C#N)C2=NC(c3c(Cl)cccc3Cl)NN12 (stereo not drawn)	nt	-2%	nt	-3%[18.4 µM]
COc1ccccc1C(CC(N)=O)c1ccco1 (stereo not drawn)	-2%	1%	-6%	21%
c1ccc(-c2nnc(CN3CCCc4ccccc43)o2)cc1	0%	0%	40µM*	-14%
CC(C)N(C(=O)c1cc2c(Cl)nc3ccccc3c2s1)C1CCCCC1	nt	-5%	1%	nt
CC(C)(C)c1cc(NC(=O)Nc2ccc(-c3cn4c(n3)sc3cc(OCCN5CCOCC5)ccc34)cc2)no1	nt	1%	nt	nt
COc1ccc(-c2noc(-c3cc(C(C)C)[nH]n3)n2)cc1	nt	0%	1%	nt
Nc1ccc(-n2cc(-c3ccccc3)[nH]c2=S)cc1	?	2.5µM*	12%	11%
Cc1ccc(C)n1-c1ccc(C(=O)N/N=C/c2ccncc2)cc1	5%	0%	25µM*	?
O=C(O)c1ccc(NC2CC(=O)N(Cc3ccccc3)C2=O)cc1 (stereo not drawn)	0%	3%	28µM*	-4%
O=S(=O)(c1ccccc1)N1CCC2(CCN(c3cccc(-c4ccccc4)c3)CC2)CC1	nt	0%	nt	nt
O=C(Cc1c(Cl)cccc1Cl)NCCc1ccc(Cl)cc1	1%	5%	2%	-15%
CCOc1ccccc1NC(=O)CSc1nnc(-c2ccco2)n1Cc1ccco1	1%	1%	50µM*	5%
CCOc1ccc(Nc2nc(C)c(NC(=O)c3cccc(F)c3)c(Nc3ccc(OCC)cc3)n2)cc1	nt	4%	5%	nt
COc1ccc(Cl)cc1C(=O)NNC(=O)C1CCCO1 (stereo not drawn)	nt	-2%	-9%	5%
Cc1nc2ccc(Cl)cc2n1C	nt	-4%	nt	-15%
CCOc1ccc(N2C(=O)NC(=O)/C(=C\c3ccccc3[N+](=O)[O-])C2=O)cc1	3%	?	?	-25%
O=C(NC1CCCCCC1)c1ccc(CS(=O)Cc2ccccc2Cl)o1 (stereo not drawn)	2%	3%	32µM*	7%
CC(C)C(=O)Nc1ccc(N2CCCC2)cc1	-4%	-21%	35µM*	-2%
CNS(=O)(=O)c1cn(CC(=O)N2CCN(c3cccc(C)c3C)CC2)cc1S(=O)(=O)NC	nt	6%[15.4 µM]	0%	nt
COc1ccc(NC(=O)/C(Cl)=C(/Cl)S(=O)Cc2ccc(Cl)cc2)cn1 (stereo not drawn)	-5%	17%	0.1µM*	4.5µM*
CN(C(=O)COC(=O)c1nc(Cl)c(Cl)c(Cl)c1Cl)C1CCS(=O)(=O)C1 (stereo not drawn)	1%	3%	35µM*	-7%
CSc1nnc(NC(=O)c2nc(S(=O)(=O)Cc3ccccc3F)ncc2Cl)s1	7%	-6%	28µM*	-7%
Cc1ccc(NC(=O)CCS(=O)(=O)c2ccc(Br)cc2)nc1	-6%	?	16µM*	-15%
C/C=C1\NC(=O)[C@H]2CSSCC/C=C\[C@H](CC(=O)N[C@H](C(C)C)C(=O)N2)OC(=O)C(C(C)C)NC1=O (stereo partly drawn)	nt	2%	nt	nt

Screening results (PubChem)
